This is an account of results in PubChem BioAssay (Tox21).

Assay [1] can be described thus: qHTS assay to test for compound auto fluorescence at 535 nm (green) in HEK293 cells (AID 720680). A general note: qHTS replaces the single test concentration by a dilution series.
A short description of assay [2]: qHTS assay to test for compound auto fluorescence at 460 nm (blue) in HEK293 cell free culture (AID 720681). The method in brief: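 Test compounds were pinned into cell-free culture medium (DMEM with 10% FBS) and fluorescence was read directly at Ex/Em 405/460 nm. Signals were expressed as fluorescence equivalents of triamterene, with DMSO vehicle as control.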
Assay [3] in a line: qHTS assay to test for compound auto fluorescence at 590 nm (red) in HEK293 cell free culture (AID 720683). The method in brief:
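Tox21 10K library compounds were pinned into cell-free DMEM with 10% FBS and fluorescence was read at excitation 540 nm. Activity is expressed as Rose Bengal sodium equivalency.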

The nature of assay [4]: qHTS assay to test for compound auto fluorescence at 590 nm (red) in HepG2 cell free culture (AID 720684). The method in brief: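 Red fluorescence (540 nm excitation, 590 nm emission) was measured after compound transfer into cell-free MEM supplemented with 10% FBS. Values are equivalencies against Rose Bengal sodium.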
Assay [5] is described as follows: qHTS assay to test for compound auto fluorescence at 460 nm (blue) in HepG2 cell free culture (AID 720685). The method in brief:
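Compound (23 nL) or DMSO pinned into cell-free MEM with 10% FBS; blue fluorescence read at 405/460 nm excitation/emission, expressed as auto-fluorescence equivalency to triamterene.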

Assay [6] in a line: qHTS assay to test for compound auto fluorescence at 535 nm (green) in HepG2 cell free culture (AID 720686).
The nature of assay [7]: qHTS assay to test for compound auto fluorescence at 460 nm (blue) in HepG2 cells (AID 720687). The method in brief: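 Cells (2,000/well in MEM with 10% FBS) attached overnight at 37 C, then were exposed to compound or DMSO for 1 hr at 37 C, 5% CO2. Fluorescence read at Ex/Em 405/460 nm, expressed as triamterene-equivalent signal.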
Assay [8] can be described thus: qHTS assay to identify small molecule antagonists of the glucocorticoid receptor (GR) signaling pathway - cell viability counter screen (AID 720693). Further: nearly all actives have a fitted effect of over 55% in size.
Assay [9] can be described thus: qHTS assay for identifying genotoxic compounds that show differential cytotoxicity against isogenic chicken DT40 cell lines with known DNA damage response pathways - wild type cell line (AID 743012). Further: nearly all actives have a fitted effect of over 60% in size. Further: potency means the concentration at half of the fitted maximal effect. The method in brief:
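Wild type DT40, 300 cells/well, ~0.5 h settle at 37 C/5% CO2; compounds in DMSO added by pintool; 40 h at 37 C/5% CO2; CellTiter-Glo, 30 min RT; luminescence.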

A short description of assay [10]: qHTS assay for identifying genotoxic compounds that show differential cytotoxicity against isogenic chicken DT40 cell lines with known DNA damage response pathways - Rev3 mutant cell line (AID 743014). Further: nearly all actives have a fitted effect of over 55% in size. Further: potency means the concentration at half of the fitted maximal effect.
Assay [11] in a line: qHTS assay for identifying genotoxic compounds that show differential cytotoxicity against isogenic chicken DT40 cell lines with known DNA damage response pathways - Rad54/Ku70 mutant cell line (AID 743015). Further: nearly all actives have a fitted effect of over 60% in size. Further: potency means the concentration at half of the fitted maximal effect.
A short description of assay [12]: qHTS assay to identify small molecule antagonists of the androgen receptor (AR) signaling pathway - cell viability counter screen (AID 743033; further: nearly all actives have a fitted effect of over 45% in size).
Assay [13] in a line: qHTS assay to identify small molecule antagonists of the androgen receptor (AR) signaling pathway using the MDA cell line - cell viability counter screen (AID 743041; further: nearly all actives have a fitted effect of over 45% in size). The method in brief: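 MDA-kb2 AR-luc human breast carcinoma cells (MMTV-luciferase, AR/GR responsive) were treated with compounds plus R1881 agonist for 16 h at 37 °C. Viability was read as CellTiter-Fluor fluorescence in the same wells as the reporter assay.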

Assay [14] is described as follows: qHTS assay to identify small molecule antagonists of the thyroid receptor (TR) signaling pathway - cell viability counter screen (AID 743064). Further: nearly all actives have a fitted effect of over 50% in size. Further: potency means the concentration at half of the fitted maximal effect. The method in brief: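 Viability of T3-stimulated (1 nM final) GH3.TRE-Luc cells is measured by CellTiter-Fluor fluorescence after 23.5 h compound exposure at 37 °C plus 30 min reagent incubation.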
Assay [15] has as its target Androgen receptor (Homo sapiens) (UniProt P10275). Put plainly: qHTS assay to identify small molecule antagonists of the androgen receptor (AR) signaling pathway (AID 743035; active means well fitted inhibition curve with a large enough effect in the signal ratio in the repeat runs, not every such curve was filed as active; the % refers to the signal ratio). The method in brief:
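Fluorescence from a beta-lactamase FRET substrate (LiveBLAzer B/G, 2 h, room temperature) measured inhibition of R1881-stimulated signaling in GeneBLAzer AR-UAS-bla HEK293 cells exposed to compound for 16 h at 37C.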

Assay [16] has the same target. The experiment in a line: qHTS assay to identify small molecule agonists of the androgen receptor (AR) signaling pathway using the MDA cell line (AID 743040; further: nearly all actives have a fitted effect of over 20% in size). The method in brief:
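MDA-kb2 breast carcinoma cells stably carrying an MMTV-driven luciferase reporter (AR- and GR-responsive) were seeded and held 5 h at 37C, 0% CO2, then exposed to compounds in DMSO for 16 h. Luminescence was read 30 min after ONE-Glo addition.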

For assay [17] the target is unchanged. Put plainly: qHTS assay to identify small molecule antagonists of the androgen receptor (AR) signaling pathway using the MDA cell line (AID 743042; further: nearly all actives have a fitted effect of over 55% in size). The method in brief:
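MDA-kb2 cells (human breast carcinoma, stably carrying an MMTV-luciferase reporter responsive to AR and GR) were plated at 3,000 cells/well and preincubated 5 hr at 37C, then given compound plus R1881 agonist for 16 h. ONE-Glo luminescence was read.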

In assay [18] the target is Glucocorticoid receptor (Homo sapiens) (UniProt P04150). The experiment in a line: qHTS assay to identify small molecule agonists of the glucocorticoid receptor (GR) signaling pathway (AID 720691; active means well fitted activation curve with a large enough effect in the signal ratio in the repeat runs, not every such curve was filed as active; the % refers to the signal ratio). The method in brief:
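Fluorescence intensity from LiveBLAzer B/G FRET substrate (2 h, room temperature) reports beta-lactamase expression driven by the glucocorticoid response element in GR-bla HeLa cells after 18 h compound exposure at 37 C.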

The target is the same in assay [19]. The experiment in a line: qHTS assay to identify small molecule antagonists of the glucocorticoid receptor (GR) signaling pathway (AID 720692; active means well fitted inhibition curve with a large enough effect in the signal ratio in the repeat runs, not every such curve was filed as active; the % refers to the signal ratio). The method in brief:
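HeLa GR-bla cells; cmpd + dex 5 nM final, 18 h 37 C; LiveBLAzer B/G FRET substrate 2 h RT; fluorescence intensity read. Antagonist mode, qHTS.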

Assay [20] in a line: qHTS assay to test for compound auto fluorescence at 535 nm (green) in HEK293 cell free culture (AID 720682). The method in brief: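 DMEM + 10% FBS, cell-free; cpd or DMSO pinned in; Ex485/Em535 read; output as fluorescein-equivalent signal.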

Values without a mark were called inactive. Inconclusive results are not listed. Calls of active or inactive are those of the source. Unless noted, the call rests on the fitted dose curve; in most records, active means well fitted curve in the direction sought with a large enough effect in the repeat runs; inconclusive means weak or mixed curves; inactive means no such curve, though single readings can be large; an effect the other way counts as inactive or inconclusive.
On the % scale 0 is the no-effect control and ±100 the full control effect.

Chain of Glucocorticoid receptor (Homo sapiens) (P04150 whole entry, looked up): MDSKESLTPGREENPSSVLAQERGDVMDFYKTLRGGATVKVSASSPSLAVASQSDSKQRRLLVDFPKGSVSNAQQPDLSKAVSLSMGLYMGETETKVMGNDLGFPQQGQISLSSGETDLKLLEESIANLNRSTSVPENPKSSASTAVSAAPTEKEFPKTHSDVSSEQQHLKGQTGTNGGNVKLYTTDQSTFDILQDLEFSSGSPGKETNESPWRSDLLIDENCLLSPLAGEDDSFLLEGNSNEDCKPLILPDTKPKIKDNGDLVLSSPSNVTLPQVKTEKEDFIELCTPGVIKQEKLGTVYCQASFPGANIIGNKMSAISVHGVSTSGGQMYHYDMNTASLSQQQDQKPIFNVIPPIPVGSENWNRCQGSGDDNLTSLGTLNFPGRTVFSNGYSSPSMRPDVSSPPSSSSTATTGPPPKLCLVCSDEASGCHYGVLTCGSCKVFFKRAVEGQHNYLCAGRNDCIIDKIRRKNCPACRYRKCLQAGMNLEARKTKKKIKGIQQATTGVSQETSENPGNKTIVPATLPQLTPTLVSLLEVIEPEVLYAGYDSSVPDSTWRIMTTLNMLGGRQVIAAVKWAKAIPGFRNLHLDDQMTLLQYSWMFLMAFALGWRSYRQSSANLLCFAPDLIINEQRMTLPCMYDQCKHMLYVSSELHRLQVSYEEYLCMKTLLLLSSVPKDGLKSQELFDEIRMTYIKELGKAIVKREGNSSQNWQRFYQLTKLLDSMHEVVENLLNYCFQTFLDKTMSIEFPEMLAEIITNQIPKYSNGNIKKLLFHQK
Chain of Androgen receptor (Homo sapiens) (P10275 whole entry, looked up): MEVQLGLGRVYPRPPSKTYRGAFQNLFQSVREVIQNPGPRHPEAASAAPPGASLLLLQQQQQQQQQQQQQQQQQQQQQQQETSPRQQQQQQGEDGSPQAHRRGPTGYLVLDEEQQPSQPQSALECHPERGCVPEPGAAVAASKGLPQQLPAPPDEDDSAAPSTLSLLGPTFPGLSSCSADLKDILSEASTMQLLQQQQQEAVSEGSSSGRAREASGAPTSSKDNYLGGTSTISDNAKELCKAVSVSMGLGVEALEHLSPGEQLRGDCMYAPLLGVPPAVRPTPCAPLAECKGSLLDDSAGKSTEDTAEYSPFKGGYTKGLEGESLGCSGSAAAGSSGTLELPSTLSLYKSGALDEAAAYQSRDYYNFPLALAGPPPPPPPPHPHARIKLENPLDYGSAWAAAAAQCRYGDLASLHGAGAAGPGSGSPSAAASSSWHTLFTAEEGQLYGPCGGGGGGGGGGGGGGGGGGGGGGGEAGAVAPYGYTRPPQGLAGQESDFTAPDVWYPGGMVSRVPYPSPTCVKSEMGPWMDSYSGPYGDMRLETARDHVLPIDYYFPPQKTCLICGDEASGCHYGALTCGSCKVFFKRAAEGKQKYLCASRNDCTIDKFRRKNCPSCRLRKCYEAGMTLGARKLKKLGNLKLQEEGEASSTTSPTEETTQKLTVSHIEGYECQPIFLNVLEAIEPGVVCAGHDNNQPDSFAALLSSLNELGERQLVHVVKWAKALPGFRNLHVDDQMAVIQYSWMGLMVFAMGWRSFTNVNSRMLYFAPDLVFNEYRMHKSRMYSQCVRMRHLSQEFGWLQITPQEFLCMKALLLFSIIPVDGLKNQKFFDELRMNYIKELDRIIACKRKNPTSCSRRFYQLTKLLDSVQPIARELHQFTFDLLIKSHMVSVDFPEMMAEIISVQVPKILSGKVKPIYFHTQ

Turning to `O=S(=O)(O)C(F)(F)F`, the result in assay [1], in [2], in assay [3], in assay [4], in assay [5] and in [6] was inactive. In addition, the compound was classed as inactive in assay [7], in assay [8] and in assay [12]. Moreover, the Potency result in assay [9], in [10], in assay [11], in assay [13] and in assay [14] was “inactive” in each case.

For the compound `COC(C)CCO` (centres undefined), the compound was called inactive in assay [1], in assay [2], in assay [3], in assay [4], in assay [5] and in assay [7]. Besides, the result in assay [8], in [12] and in [17] was inactive. The Potency result in [9], in assay [10], in [11], in [15], in [16] and in assay [14] was “inactive” throughout.

As to `CCOC(=O)COc1ccc2c(c1)CC(NCC(O)c1cccc(Cl)c1)CC2` (centres undefined), the outcome in assay [1], in assay [2], in [3], in assay [4], in assay [5] and in assay [6] was inactive. The outcome in assay [7] was inactive. Further, the Potency was 54.9 µM (active) in [9], 54.9 µM (active) in assay [10], 54.9 µM (active) in [11] and 27.5 µM (active) in assay [14]. Further, the Potency result in assay [13] is “inactive”.

In the case of `O=C1N(c2ccccc2)c2ccccc2C1(Cc1ccncc1)Cc1ccncc1`, the call in assay [1], in assay [2], in [3], in assay [4], in assay [5] and in assay [6] was inactive. For the same compound, the outcome in [7] and in [12] was inactive. The Potency result in [18], in assay [19], in assay [11], in assay [13] and in assay [14] was “inactive” in each case.

Turning to `O=C(O)C(=O)Cc1c[nH]c2ccccc12`, the compound was called inactive in [1], in assay [2], in assay [3], in assay [4], in assay [5] and in [6]. Also, the outcome in assay [7] and in assay [12] was inactive. For the same compound, the Potency result in assay [9], in [10], in [11], in assay [13] and in assay [14] was “inactive” throughout.

As to `C=O`, the result in assay [1], in assay [2], in assay [3], in assay [4], in assay [5] and in assay [6] was inactive. The call in [7] and in assay [12] was inactive. For the same compound, the Potency result in assay [9], in assay [10], in assay [11], in [13] and in assay [14] was “inactive” throughout.

For the compound `CCCN(CCC)C(=O)C(CCC(=O)O)NC(=O)c1ccccc1` (centres undefined), the outcome in assay [1], in [2], in assay [3], in assay [4], in [5] and in assay [6] was inactive. In addition, the compound was called inactive in assay [7], in assay [8] and in [12]. Further, the Potency entry in [18], in [9], in [10], in assay [11] and in [14] was “inactive” each time.

Turning to `CCCCCCCCCC/C=C/C#N`, the result in [1], in assay [20], in assay [3], in assay [4], in assay [5] and in assay [6] was inactive. Besides, the compound was called inactive in [7] and in assay [12]. The Potency result in [9], in [11], in assay [13] and in [14] was “inactive” in each case.

Take `CC(C)CC(=O)OCc1ccccc1`: the outcome in assay [1], in assay [2], in assay [3], in assay [4], in assay [5] and in [6] was inactive. Besides, the compound was classed as inactive in assay [7] and in assay [8]. Moreover, the Potency result in [18], in assay [19], in [9], in assay [13] and in assay [14] was “inactive” in each case.

In the case of `CN1CCC[C@@H]1Cc1c[nH]c2ccc(CCS(=O)(=O)c3ccccc3)cc12`, the outcome in [1], in assay [2], in assay [3], in [4], in assay [5] and in assay [7] was inactive. Also, the compound was called inactive in assay [8] and in [12]. Moreover, the Potency in assay [9] is 26.6 µM (active); in assay [10], 33.5 µM (active); in [11], 29.8 µM (active). In assay [13], the Potency result was “inactive”.

`FC(F)(F)C(F)(F)C(F)(F)C(F)(F)C(F)(F)C(F)(F)C(F)(F)C(F)(F)Br`: the outcome in [1], in assay [2], in assay [3], in assay [4], in [5] and in assay [6] was inactive. Besides, the outcome in assay [8] was inactive. In addition, the Potency entry in assay [18], in [19], in assay [9], in assay [10], in assay [11] and in assay [13] was “inactive” in each case. The Potency result in [14] was “inactive”.

Regarding `CC/C=C\CCOC(=O)C(C)C`, the outcome in assay [1], in assay [2], in assay [3], in assay [4], in assay [5] and in assay [6] was inactive. Besides, the outcome in [7], in assay [8] and in [12] was inactive. Besides, the Potency entry in assay [9], in assay [11] and in [14] was “inactive” throughout.

As for `COc1cc(N)c(Cl)cc1C(=O)NC1CCN(Cc2ccccc2)CC1`, the fluorescence, % of fluorescein in assay [1] is 0.0161% [at 18.6 µM]. Besides, the fluorescence, % of fluorescent control in [2] was -0.0892% [at 18.6 µM]; in [3], 0.0929% [at 18.6 µM]; in assay [5], 2.92% [at 18.6 µM]. In [4], the fluorescence, % of Rose Bengal was 0.723% [at 18.6 µM]. The fluorescence, % of fluorescein control in [6] is -0.0056% [at 18.6 µM]. The Potency entry in [18], in assay [19], in [13] and in [14] was “inactive” in each case. Besides, the outcome in assay [8] was inactive.

Consider `Cc1cc2nc(N)sc2cc1C`, for which the result in assay [1], in [2], in [3], in [4], in assay [5] and in assay [6] was inactive. Further, the result in assay [7], in assay [8] and in assay [17] was inactive. Besides, the Potency entry in assay [18], in assay [19], in assay [16], in assay [13] and in [14] was “inactive” each time. For the same compound, the values for the Potency in assay [9] and in assay [10] were 61.7 µM (active) and 55 µM (active), respectively.

On to `CC(C)=CCCC(C)CCOC=O` (centres undefined), for which the compound was classed as inactive in assay [1], in assay [2], in assay [3], in assay [4], in assay [5] and in [6]. The call in assay [7], in assay [8] and in assay [12] was inactive. The Potency entry in assay [19], in [13] and in assay [14] was “inactive” in each case. The Potency in [9] was 48.6 µM (active); in assay [10], 27.3 µM (active); in [11], 27.3 µM (active).
